ΔTm data for eleven compounds are collected here from ChEMBL document CHEMBL5724796, “Tm Shift (DSF) assay results for EUbOPEN Chemogenomics Library” (2024).

Common to all, as to details: Compound concentration 20.0 uM
Experiment [1] has as its target Tyrosine-protein kinase ABL1 (Homo sapiens) (UniProt P00519).
The target in experiment [2] is Bromodomain-containing protein 4 (Homo sapiens) (UniProt O60885).
The target of experiment [3] is Cyclin-dependent kinase 2 (Homo sapiens) (UniProt P24941).
Experiment [4] concerns the target Casein kinase I isoform delta (Homo sapiens) (UniProt P48730).
Experiment [5] addresses Glycogen synthase kinase-3 beta (Homo sapiens) (UniProt P49841).
Experiment [6] concerns the target Mitogen-activated protein kinase 1 (Homo sapiens) (UniProt P28482).
The target of experiment [7] is T1, Aurora kinase A (Homo sapiens) (UniProt O14965).
T1 sequence (whole entry): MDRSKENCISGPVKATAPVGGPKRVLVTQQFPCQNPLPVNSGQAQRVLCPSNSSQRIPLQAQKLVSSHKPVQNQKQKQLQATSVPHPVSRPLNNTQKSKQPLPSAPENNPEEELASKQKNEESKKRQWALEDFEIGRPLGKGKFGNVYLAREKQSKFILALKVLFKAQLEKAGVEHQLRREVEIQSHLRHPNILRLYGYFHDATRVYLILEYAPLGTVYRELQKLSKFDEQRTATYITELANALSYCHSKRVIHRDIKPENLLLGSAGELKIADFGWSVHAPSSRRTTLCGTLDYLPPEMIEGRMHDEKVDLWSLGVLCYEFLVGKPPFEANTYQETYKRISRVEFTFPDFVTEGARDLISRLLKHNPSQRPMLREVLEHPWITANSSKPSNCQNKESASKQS

Experiment [8] deals with T2, Transcription intermediary factor 1-alpha (Homo sapiens) (UniProt O15164).
T2 sequence (whole entry): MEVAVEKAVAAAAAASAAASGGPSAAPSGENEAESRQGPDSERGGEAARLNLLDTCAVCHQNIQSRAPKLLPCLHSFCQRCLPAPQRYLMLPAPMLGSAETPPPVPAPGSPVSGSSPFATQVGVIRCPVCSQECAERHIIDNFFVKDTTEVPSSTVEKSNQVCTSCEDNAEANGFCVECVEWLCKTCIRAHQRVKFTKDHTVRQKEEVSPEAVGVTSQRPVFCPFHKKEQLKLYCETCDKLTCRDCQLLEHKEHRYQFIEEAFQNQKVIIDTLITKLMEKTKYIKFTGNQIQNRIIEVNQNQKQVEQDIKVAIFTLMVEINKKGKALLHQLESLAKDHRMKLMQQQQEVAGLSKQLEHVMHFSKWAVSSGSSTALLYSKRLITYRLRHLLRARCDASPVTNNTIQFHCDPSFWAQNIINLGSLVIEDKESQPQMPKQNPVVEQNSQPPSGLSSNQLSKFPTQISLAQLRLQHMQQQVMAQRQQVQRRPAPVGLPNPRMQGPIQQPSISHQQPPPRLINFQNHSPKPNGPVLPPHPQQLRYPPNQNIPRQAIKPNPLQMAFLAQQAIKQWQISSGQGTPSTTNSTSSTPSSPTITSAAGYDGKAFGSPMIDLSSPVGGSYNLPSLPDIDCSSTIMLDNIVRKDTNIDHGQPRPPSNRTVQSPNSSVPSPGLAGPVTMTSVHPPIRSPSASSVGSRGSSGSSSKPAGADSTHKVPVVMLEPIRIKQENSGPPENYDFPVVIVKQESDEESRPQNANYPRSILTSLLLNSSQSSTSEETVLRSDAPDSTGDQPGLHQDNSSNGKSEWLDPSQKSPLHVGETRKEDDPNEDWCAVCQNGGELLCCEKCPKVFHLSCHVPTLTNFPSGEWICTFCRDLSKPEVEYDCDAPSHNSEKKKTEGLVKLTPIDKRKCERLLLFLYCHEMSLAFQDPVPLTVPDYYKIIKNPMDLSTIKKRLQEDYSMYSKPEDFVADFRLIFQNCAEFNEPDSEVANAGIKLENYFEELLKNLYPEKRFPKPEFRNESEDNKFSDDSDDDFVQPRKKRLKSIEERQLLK

Casein kinase I isoform delta (Homo sapiens), sequence (P48730 whole entry, looked up, canonical isoform): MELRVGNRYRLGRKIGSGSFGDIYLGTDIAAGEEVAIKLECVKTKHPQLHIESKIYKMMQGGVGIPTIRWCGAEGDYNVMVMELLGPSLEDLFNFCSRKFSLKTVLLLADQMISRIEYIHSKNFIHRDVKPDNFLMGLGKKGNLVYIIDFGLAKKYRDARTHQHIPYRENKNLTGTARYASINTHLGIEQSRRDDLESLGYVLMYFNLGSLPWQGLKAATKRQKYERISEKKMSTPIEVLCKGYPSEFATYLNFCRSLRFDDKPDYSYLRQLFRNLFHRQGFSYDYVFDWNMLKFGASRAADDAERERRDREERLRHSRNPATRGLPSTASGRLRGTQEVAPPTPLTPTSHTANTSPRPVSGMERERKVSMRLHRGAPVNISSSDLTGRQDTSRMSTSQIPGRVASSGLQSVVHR
Tyrosine-protein kinase ABL1 (Homo sapiens), sequence (P00519 whole entry): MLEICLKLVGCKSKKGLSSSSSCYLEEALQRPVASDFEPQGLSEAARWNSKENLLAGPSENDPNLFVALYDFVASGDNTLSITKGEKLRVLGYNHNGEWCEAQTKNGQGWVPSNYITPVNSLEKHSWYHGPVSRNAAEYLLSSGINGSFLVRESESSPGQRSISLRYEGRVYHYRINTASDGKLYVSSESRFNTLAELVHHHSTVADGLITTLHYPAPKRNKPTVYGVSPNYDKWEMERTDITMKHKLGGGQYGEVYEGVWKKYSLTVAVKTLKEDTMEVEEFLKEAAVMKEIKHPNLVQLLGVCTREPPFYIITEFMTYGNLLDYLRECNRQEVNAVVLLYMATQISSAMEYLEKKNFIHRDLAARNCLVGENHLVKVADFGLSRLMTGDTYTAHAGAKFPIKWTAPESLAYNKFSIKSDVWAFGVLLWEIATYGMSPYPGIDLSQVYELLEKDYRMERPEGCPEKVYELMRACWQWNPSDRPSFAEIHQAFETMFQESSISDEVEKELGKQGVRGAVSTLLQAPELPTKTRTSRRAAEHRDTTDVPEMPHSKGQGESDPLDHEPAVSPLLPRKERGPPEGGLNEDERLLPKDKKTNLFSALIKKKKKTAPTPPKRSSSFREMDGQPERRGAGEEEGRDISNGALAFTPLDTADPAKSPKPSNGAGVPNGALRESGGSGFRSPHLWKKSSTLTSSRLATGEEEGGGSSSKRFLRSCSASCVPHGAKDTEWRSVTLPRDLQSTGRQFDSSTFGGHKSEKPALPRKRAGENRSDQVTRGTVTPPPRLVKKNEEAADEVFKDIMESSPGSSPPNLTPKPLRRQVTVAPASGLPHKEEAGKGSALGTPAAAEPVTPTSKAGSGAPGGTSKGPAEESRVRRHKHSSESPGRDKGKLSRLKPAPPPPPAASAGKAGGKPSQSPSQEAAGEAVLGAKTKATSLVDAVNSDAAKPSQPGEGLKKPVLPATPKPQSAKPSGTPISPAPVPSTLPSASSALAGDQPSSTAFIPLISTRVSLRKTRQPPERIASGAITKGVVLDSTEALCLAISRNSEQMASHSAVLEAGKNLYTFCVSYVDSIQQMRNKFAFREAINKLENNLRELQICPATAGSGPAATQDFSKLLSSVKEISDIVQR
Glycogen synthase kinase-3 beta (Homo sapiens), sequence (P49841 whole entry, looked up): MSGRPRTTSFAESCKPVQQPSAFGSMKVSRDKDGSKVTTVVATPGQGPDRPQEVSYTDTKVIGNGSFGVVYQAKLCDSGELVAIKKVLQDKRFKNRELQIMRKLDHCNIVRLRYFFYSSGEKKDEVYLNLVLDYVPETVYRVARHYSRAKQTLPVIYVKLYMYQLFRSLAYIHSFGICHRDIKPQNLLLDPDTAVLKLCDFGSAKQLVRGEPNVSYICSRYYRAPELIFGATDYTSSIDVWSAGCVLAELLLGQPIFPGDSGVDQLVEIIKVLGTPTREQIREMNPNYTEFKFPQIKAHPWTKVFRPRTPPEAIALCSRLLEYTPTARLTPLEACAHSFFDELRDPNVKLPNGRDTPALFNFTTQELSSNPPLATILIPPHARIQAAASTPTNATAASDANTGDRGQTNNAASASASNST
Mitogen-activated protein kinase 1 (Homo sapiens), sequence (P28482 whole entry): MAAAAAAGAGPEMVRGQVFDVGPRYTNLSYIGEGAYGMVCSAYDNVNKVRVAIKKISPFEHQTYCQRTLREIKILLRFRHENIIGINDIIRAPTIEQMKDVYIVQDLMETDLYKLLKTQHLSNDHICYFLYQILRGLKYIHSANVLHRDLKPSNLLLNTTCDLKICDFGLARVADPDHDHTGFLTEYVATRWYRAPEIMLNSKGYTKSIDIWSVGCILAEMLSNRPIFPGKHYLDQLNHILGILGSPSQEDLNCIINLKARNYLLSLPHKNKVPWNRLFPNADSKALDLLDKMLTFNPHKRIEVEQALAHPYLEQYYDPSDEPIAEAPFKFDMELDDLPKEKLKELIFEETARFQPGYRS

As a reminder, the ΔTm is the shift of the melting midpoint relative to a reference. `CCc1c(C#N)c(S[C@@H](C(N)=O)c2ccccc2)nc(N(C)C)c1C#N`: the ΔTm in experiment [1] was 0.6 °C; in experiment [2], -2.37 °C; in experiment [3], 0.24 °C; in experiment [4], -0.69 °C; in experiment [5], 0.35 °C; in experiment [6] it was 0.45 °C. In addition, the shift in melting temperature (ΔTm) in experiment [7] is -2.54 °C; in experiment [8] it was 0.58 °C.
Regarding `CCCCCCCCCCCCC/C=C/[C@@H](O)[C@H](CO)NC(=O)CBr`, the ΔTm in experiment [1] is 0.2 °C; in experiment [2] it was -6.16 °C; in experiment [3], -4.16 °C; in experiment [4], -9.74 °C; in experiment [5] it was -9.26 °C; in experiment [6] it was 0.47 °C. Further, the values for the ΔTm in experiment [7] and in experiment [8] were -14.4 °C and -2.18 °C, respectively.
`N#C[C@@H]1C[C@@H]2C[C@@H]2N1C(=O)[C@@H](N)C12CC3CC(CC(O)(C3)C1)C2`: the ΔTm in experiment [1] is 0.22 °C; in experiment [2], 0.38 °C; in experiment [3], 0.24 °C; in experiment [4] it was -0.14 °C; in experiment [5] it was -0.19 °C; in experiment [6], 0.33 °C. In addition, the results for the thermal shift (ΔTm) in experiment [7] and in experiment [8] were -2.27 °C and 1.46 °C, respectively.
On to `CC(C)c1c(-c2ccccc2)[nH]c2c(C#N)cnn2c1=O`, for which the ΔTm in experiment [1] is 0.72 °C; in experiment [2], -2.81 °C; in experiment [3], 0.4 °C; in experiment [4], -0.22 °C; in experiment [5], -0.15 °C; in experiment [6], 0.17 °C. For the same compound, the ΔTm in experiment [7] is -1.64 °C; in experiment [8], -0.06 °C.
For `O=S(=O)(CSc1nnc(Br)n1Cc1ccc(Br)c2ccccc12)Nc1cccnc1`, the shift in melting temperature (ΔTm) is 0.41 °C in experiment [1]; -4.11 °C in experiment [2]; -0.15 °C in experiment [3]; -0.32 °C in experiment [4]; -0.3 °C in experiment [5]; 0.05 °C in experiment [6]. In addition, the ΔTm is -1.41 °C in experiment [7] and -0.15 °C in experiment [8].
For `CN1C(=O)c2c(nn(Cc3ccc(-c4cccc(F)n4)cc3)c2Nc2ccccc2)N2C1=N[C@@H]1CCC[C@@H]12`, the ΔTm in experiment [1] was 0.2 °C; in experiment [2], 0.64 °C; in experiment [3], -0.42 °C; in experiment [4] it was -0.09 °C; in experiment [5] it was 2.76 °C; in experiment [6] it was 0.5 °C. Besides, the results for the ΔTm in experiment [7] and in experiment [8] were -0.82 °C and 0.46 °C, respectively.
Turning to `CS(=O)(=O)N1CCN(C(=O)c2cnc3ccc(Cl)cc3c2-c2ccc(C3(C#N)CC3)cc2)CC1`, the ΔTm in experiment [1] was 0.55 °C; in experiment [2], -2.94 °C; in experiment [3], 0.81 °C; in experiment [4] it was 0.96 °C; in experiment [5] it was 4.93 °C; in experiment [6], 0.97 °C. In addition, the ΔTm in experiment [7] is -2.24 °C; in experiment [8] it was -1.2 °C.
As to `CCCC(NC(=O)C(CC(C)C)NC(=O)OCc1ccccc1)C(=O)C(=O)NCc1ccccn1` (racemic), the ΔTm in experiment [1] is 0.33 °C; in experiment [2], -1.67 °C; in experiment [3], -0.66 °C; in experiment [4], 0.03 °C; in experiment [5], -0.68 °C; in experiment [6], -0.49 °C. Besides, the ΔTm is -1.04 °C in experiment [7] and -0.95 °C in experiment [8].
In the case of `CCN(CC)c1ccc(C2=NNC(=O)C[C@H]2C)cc1[N+](=O)[O-]`, the ΔTm in experiment [1] is 0.04 °C; in experiment [2], 0.2 °C; in experiment [3], -0.04 °C; in experiment [4], 0.06 °C; in experiment [5] it was 0.13 °C; in experiment [6] it was -0.11 °C. The ΔTm in experiment [7] was -0.2 °C; in experiment [8] it was -0.15 °C.
Consider `CCNC(=O)c1cc2c(-c3cc(C(C)(C)O)ccc3Oc3c(C)cc(F)cc3C)cn(C)c(=O)c2[nH]1`, for which the ΔTm in experiment [1] is 0.23 °C; in experiment [2], 11.1 °C; in experiment [3], 0.42 °C; in experiment [4] it was -0.31 °C; in experiment [5], -0.33 °C; in experiment [6], 1.43 °C. The figures for the ΔTm in experiment [7] and in experiment [8] were -2.76 °C and 0.91 °C, respectively.
Turning to `C[C@H](N)C(=O)N1C[C@H](CCCB(O)O)[C@](N)(C(=O)O)C1`, the ΔTm was 0.03 °C in experiment [1]; -2.12 °C in experiment [2]; -0.11 °C in experiment [3]; -0.32 °C in experiment [4]; -0.3 °C in experiment [5]; 0.12 °C in experiment [6]. The ΔTm was -2.46 °C in experiment [7] and -0.11 °C in experiment [8].
